Biological target: SLIT1
Experiment: pooled miR-30 sensor sort-seq; sequence = guide strand
Settings: shRNA
Note: reference of the scale not given here.

Row | Sequence | sensor-assay potency score (higher = more potent)
1 | TAAGTTTTTTAAACATCCCAGT | -1.01
2 | TTCAATCGCAGTTCTGCCGTGG | 0.209
3 | TTCAATTTCTGACACCTTGTTG | -0.171
4 | TTGACACTGAGCAACTTCTCAC | -0.268
5 | TTGACATGGGTTCAGATCCGGA | -1.04
6 | TTGAGGATCTGCCACAGGCGGA | -1.35
7 | TTCTTGCTCTTGATCTGCCCGA | -0.859
8 | TTGCTTAAGGAACTGATCTTGT | -0.323
9 | TGAAGGTAGACAGCTGTCCCGG | -1.03
10 | TTGCAGGTCAGTGAACTGCAGG | -1.32
11 | TTGCTCACACAGCTCGCCCGAA | -0.836
12 | TTGTGGATGCAGCTGATGCGGT | -0.921

Biological target: SLITRK3
Experiment: as above
Settings: shRNA

Row | Sequence | sensor-assay potency score (higher = more potent)
13 | TTGCAGTTGACAGTCAAGCCAA | -0.544
14 | TTCTCATTGAGGTCTATCTGGA | -0.877
15 | TAAAAAAGAACCTTTAACCTAT | 0.15
16 | AATGACATTGTAATCTGCCTGC | 0.274
17 | TTATCCACAACATCCTTCCTCT | 0.0957
18 | TTAACTTCACAGTAGCATGGAT | -0.128
19 | TTCATGTAGATATAGTCTCTTT | -0.676
20 | TTGAACTCAAAGTACAAGTAGT | -0.338
21 | TCTTTTTCCAGCAAGGTCCGGT | -0.176
22 | TTTCTCGTAGGTCCTTTCCATG | -1.36
23 | TTGCACATTTGGGTAACCGGGT | -0.695
24 | TTGATGTGCAAATTACAGGTAC | -0.245

Biological target: SLITRK5
Experiment: as above
Settings: shRNA

Row | Sequence | sensor-assay potency score (higher = more potent)
25 | TACAGTGTGACACCTCTGCAAA | -1.11
26 | TAATTGACAAACTCATTGGGAT | 0.191
27 | TTCCAGACTGAATCTCGCGGAT | -0.818
28 | TTGGATGAGTGACTTCAGCTGG | 0.319
29 | TCGCTCTGGTTCTTCTTCCTGC | -1.1
30 | TTATTCAAGAATAGCAGCTGGA | -0.212
31 | TACAGCAAACGCTAGAGTCTGC | -0.49
32 | TAATACAGTGTGACACCTCTGC | 0.818
33 | TACATCTGAATAGTCAGGGCAC | 0.215
34 | TAGTCAGAAATAAGTCTCCTTG | -0.638
35 | AACATTGCTACCTAGATGCAAA | -1.34

Biological target: SLMAP
Experiment: as above
Settings: shRNA

Row | Sequence | sensor-assay potency score (higher = more potent)
36 | TTCATCTCTAGTACTTGTGATT | -0.717
37 | TAACTTTCCGTGTATTCTCTGT | -0.472
38 | TAAGAGTCTATCTTCATCTATT | -0.538
